Active and inactive are the calls of the source.

For test [1], the system named is Plasmodium falciparum Sir2 (PF13_0152, Sir2A). As to the kind of experiment: Plasmodium falciparum Sir2A binding compounds – biochemical, small-molecule microarray, 635 nm fluorescence, primary screen (AID 1098).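 Further: score merges spot fluorescence intensity with its signal-to-noise ratio.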 Conditions: fluorescence 635 nm, higher = more signal.
Test [2] in a line: probe aDKK1 binding to arrayed compounds – biochemical, biotinylated probe, 635/667 nm fluorescence, primary screen (AID 1099).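 Further: score merges 667nm spot fluorescence with signal to noise across triplicate slides.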 The settings on record: small-molecule microarray, higher = more signal.
Test [3] is described as follows: probe aCHRDL2 binding to arrayed compounds – biochemical, biotinylated probe, 635/667 nm fluorescence, primary screen (AID 1100). The settings on record: small-molecule microarray, higher = more signal.
Test [4] is described as follows: change in splice reporter luminescence, either direction, cell-based, HEK293, spliceosome inhibition project, primary screen (AID 1101).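 Further: HEK293 cells carrying a splicing-competent luciferase reporter gene; test concentration not given here.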 Conditions: HEK293 splicing luciferase reporter, 24 h, higher = more signal, called active from +8 up or from −8 down.
Test [5] concerns the target Fibroblast growth factor 10 (Homo sapiens) (UniProt O15520). Briefly: compounds binding fibroblast growth factor 10 – biochemical, small-molecule microarray, 635 nm fluorescence, primary screen (AID 1102). Conditions: FGF10 binding, fluorescence 635 nm, higher = more signal.
Test [6] relates to glycogen synthase kinase-3 (GSK3A per assay name; protocol says GSK3B). As to the kind of experiment: compounds binding glycogen synthase kinase-3 – biochemical, small-molecule microarray, 635 nm fluorescence, GSK3A, primary screen (AID 1103). Further: the record names both GSK3A and GSK3B. Conditions: fluorescence 635 nm, higher = more signal.
Test [7] has as its target Epidermal growth factor receptor (Homo sapiens) (UniProt P00533). As to the kind of experiment: compounds binding epidermal growth factor receptor – biochemical, small-molecule microarray, 635 nm fluorescence, primary screen (AID 1104).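 Further: score merges 667 nm emission intensity with spot signal to noise over triplicate slides.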 Conditions: EGFR binding, higher = more signal.
Test [8] concerns the target Follistatin-related protein 3 (Homo sapiens) (UniProt O95633). As to the kind of experiment: compounds binding follistatin-related protein 3 – biochemical, small-molecule microarray, 635 nm fluorescence, primary screen (AID 1105).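 Further: score merges emission near 667 nm and signal to noise per printed spot across three slides.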 The settings on record: FSTL3 binding, higher = more signal.
In test [9] the target is Dickkopf-related protein 1 (Homo sapiens) (UniProt O94907). As to the kind of experiment: small molecules binding DKK1 protein – biochemical, small-molecule microarray, 635 nm fluorescence scan, primary screen (AID 1106).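 Further: score merges emission near 667 nm with signal to noise over three replicate slides.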 Conditions: higher = more signal.
Test [10] relates to Inhibin beta A chain (activin A). Briefly: small molecules binding activin A – biochemical, small-molecule microarray, 635 nm fluorescence scan, primary screen (AID 1107).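 Further: mouse activin A protein probed at 4.33 µg/mL on printed slides; score merges bound-protein fluorescence near 667 nm with spot signal-to-noise.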 Conditions: INHBA, higher = more signal.
The subject of test [11] is Human papillomavirus type 1a protein E7 (residues 44-93). As to the kind of experiment: small molecules binding HPV E7 44-93 – biochemical, small-molecule microarray, residues 44-93, 635 nm fluorescence, primary screen (AID 1108).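 Further: E7 fragment applied at 1 µg/mL in TBST for 1 h at 4 C; score combines spot fluorescence with its signal to noise ratio.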 The settings on record: fluorescence 635 nm, higher = more signal.
A short description of test [12]: hepatitis C replication reporter changes, two-sided – Huh7 cells, luciferase reporter, HCV replication inhibitor project, primary screen (AID 1109).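 Further: huh7 hepatoma cells harbouring a luciferase neomycin HCV replicon reporter; luciferase luminescence as measure of HCV replicon replication; test concentration not given here.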 The settings on record: Huh7 HCV replicon luciferase reporter, 48 h; higher = more signal.
Test [13] concerns the target Left-right determination factor 2 (Homo sapiens) (UniProt O00292). As to the kind of experiment: small molecules binding LEFTY2 protein – biochemical, small-molecule microarray, 635 nm fluorescence scan, primary screen (AID 1110). Conditions: higher = more signal.
In test [14] the target is Calmodulin-1 (Homo sapiens) (UniProt P0DP23). As to the kind of experiment: small molecules binding calmodulin-1 with EGTA – biochemical, small-molecule microarray, Cy5-labelled CALM1, profiling panel (AID 1111).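 Further: labelled calmodulin applied in Tris saline Tween buffer holding calcium plus EGTA and DTT.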 The settings on record: Cy5-CALM1 binding fluorescence, higher = more signal.
For test [15] the target is unchanged. As to the kind of experiment: small molecules binding Ca-loaded calmodulin-1 – biochemical, small-molecule microarray, Cy5-labelled CALM1, plus calcium, artefact control for SMM control-protein annotation, profiling panel (AID 1112).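 Further: score merges spot fluorescence with signal to noise from triplicate slides.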 Conditions: Cy5-CALM1 binding fluorescence, higher = more signal.
The nature of test [16]: probe aWnt5a binding to arrayed compounds – biochemical, biotinylated probe, 635/667 nm fluorescence, primary screen (AID 1113).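 Further: score merges 667 nm fluorescence intensity with signal-to-noise per printed feature.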 Conditions: small-molecule microarray, higher = more signal.
Test [17] is described as follows: probe aShh binding to arrayed compounds – biochemical, biotinylated probe, 635/667 nm fluorescence, primary screen (AID 1114).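 Further: probe is biotin-labelled aShh protein from a stem cell growth factor screen; measures binding of labelled protein to compounds printed on the slide; score merges feature fluorescence at 667 nm with signal-to-noise.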 The settings on record: small-molecule microarray, higher = more signal.
Test [18] in a line: probe aNog binding to arrayed compounds – biochemical, biotinylated probe, 635/667 nm fluorescence, primary screen (AID 1115).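 Further: probe is biotinylated aNog protein used at 0.15 µg/mL for 1 h at 4 C; z-score combines 667 nm fluorescence of each spot with its signal to noise.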 Conditions: small-molecule microarray, higher = more signal.
Test [19] addresses Torsin-1A-interacting protein 1 (Homo sapiens) (UniProt Q5JTV8). As to the kind of experiment: compound microarray binding of lysate hLAP1 – cell lysate, small-molecule microarray, COS7 lysate, 635/667 nm fluorescence, primary screen (AID 1116). Conditions: 635 nm fluorescence, higher = more signal.
Test [20] addresses Alpha-bungarotoxin (Bungarus multicinctus) (UniProt P60615). Briefly: compounds binding labelled alpha-BTX control protein – biochemical, small-molecule microarray, Alexa647 label, 635/667 nm fluorescence, artefact control for SMM control protein annotation, profiling panel (AID 1117). Conditions: alpha-BTX-A647 binding fluorescence, higher = more signal.

Dickkopf-related protein 1 (Homo sapiens), sequence (O94907 whole entry, looked up): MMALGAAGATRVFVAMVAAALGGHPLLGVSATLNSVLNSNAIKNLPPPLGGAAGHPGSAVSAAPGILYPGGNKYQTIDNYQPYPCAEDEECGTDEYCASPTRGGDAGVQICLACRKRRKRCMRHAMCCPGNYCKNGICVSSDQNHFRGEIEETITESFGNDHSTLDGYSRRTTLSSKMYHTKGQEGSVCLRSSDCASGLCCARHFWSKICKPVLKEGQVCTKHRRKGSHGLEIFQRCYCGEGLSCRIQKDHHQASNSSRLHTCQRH
Left-right determination factor 2 (Homo sapiens), sequence (O00292 whole entry, looked up): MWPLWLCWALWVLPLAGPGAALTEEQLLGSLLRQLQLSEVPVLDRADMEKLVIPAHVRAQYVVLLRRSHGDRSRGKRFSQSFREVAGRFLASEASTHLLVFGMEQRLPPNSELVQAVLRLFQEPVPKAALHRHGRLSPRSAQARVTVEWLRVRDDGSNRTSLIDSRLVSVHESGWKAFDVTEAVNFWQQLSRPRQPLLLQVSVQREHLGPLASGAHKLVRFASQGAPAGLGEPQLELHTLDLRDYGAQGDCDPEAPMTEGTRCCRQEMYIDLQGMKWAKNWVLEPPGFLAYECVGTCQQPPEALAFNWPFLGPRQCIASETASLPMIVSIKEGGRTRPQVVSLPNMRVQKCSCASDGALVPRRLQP
Follistatin-related protein 3 (Homo sapiens), sequence (O95633 whole entry, looked up): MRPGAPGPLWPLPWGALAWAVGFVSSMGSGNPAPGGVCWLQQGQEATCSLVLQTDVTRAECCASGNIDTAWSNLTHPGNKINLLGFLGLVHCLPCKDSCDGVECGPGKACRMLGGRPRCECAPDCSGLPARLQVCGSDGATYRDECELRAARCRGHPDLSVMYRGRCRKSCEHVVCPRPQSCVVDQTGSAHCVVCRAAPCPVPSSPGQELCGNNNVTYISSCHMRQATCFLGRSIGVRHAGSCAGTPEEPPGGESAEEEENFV
Torsin-1A-interacting protein 1 (Homo sapiens), sequence (Q5JTV8 whole entry, looked up): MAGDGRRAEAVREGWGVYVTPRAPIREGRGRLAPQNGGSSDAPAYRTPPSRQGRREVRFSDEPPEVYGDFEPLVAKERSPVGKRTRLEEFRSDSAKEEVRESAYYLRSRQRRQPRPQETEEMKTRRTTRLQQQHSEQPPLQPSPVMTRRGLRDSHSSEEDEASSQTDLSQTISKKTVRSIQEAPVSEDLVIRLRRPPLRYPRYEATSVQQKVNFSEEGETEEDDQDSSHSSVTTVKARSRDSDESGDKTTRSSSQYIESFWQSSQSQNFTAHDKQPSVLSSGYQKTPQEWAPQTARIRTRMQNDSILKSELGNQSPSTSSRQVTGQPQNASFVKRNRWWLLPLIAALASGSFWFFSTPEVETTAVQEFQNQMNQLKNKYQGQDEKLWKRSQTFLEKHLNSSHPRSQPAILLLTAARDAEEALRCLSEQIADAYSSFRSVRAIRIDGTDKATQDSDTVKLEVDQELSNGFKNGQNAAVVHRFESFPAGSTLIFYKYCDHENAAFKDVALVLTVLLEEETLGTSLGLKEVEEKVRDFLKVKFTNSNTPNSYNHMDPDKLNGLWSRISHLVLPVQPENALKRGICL
Fibroblast growth factor 10 (Homo sapiens), sequence (O15520 whole entry, looked up): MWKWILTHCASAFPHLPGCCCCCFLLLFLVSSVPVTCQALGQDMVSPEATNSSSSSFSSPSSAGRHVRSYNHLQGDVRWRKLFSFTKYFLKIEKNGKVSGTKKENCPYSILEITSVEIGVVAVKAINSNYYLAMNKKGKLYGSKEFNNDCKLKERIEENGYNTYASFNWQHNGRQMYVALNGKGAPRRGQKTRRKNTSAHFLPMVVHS
Alpha-bungarotoxin (Bungarus multicinctus), sequence (P60615 whole entry, looked up): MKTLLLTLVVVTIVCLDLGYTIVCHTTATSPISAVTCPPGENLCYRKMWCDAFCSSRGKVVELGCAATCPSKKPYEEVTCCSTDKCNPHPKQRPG
Epidermal growth factor receptor (Homo sapiens), sequence (P00533 whole entry, looked up): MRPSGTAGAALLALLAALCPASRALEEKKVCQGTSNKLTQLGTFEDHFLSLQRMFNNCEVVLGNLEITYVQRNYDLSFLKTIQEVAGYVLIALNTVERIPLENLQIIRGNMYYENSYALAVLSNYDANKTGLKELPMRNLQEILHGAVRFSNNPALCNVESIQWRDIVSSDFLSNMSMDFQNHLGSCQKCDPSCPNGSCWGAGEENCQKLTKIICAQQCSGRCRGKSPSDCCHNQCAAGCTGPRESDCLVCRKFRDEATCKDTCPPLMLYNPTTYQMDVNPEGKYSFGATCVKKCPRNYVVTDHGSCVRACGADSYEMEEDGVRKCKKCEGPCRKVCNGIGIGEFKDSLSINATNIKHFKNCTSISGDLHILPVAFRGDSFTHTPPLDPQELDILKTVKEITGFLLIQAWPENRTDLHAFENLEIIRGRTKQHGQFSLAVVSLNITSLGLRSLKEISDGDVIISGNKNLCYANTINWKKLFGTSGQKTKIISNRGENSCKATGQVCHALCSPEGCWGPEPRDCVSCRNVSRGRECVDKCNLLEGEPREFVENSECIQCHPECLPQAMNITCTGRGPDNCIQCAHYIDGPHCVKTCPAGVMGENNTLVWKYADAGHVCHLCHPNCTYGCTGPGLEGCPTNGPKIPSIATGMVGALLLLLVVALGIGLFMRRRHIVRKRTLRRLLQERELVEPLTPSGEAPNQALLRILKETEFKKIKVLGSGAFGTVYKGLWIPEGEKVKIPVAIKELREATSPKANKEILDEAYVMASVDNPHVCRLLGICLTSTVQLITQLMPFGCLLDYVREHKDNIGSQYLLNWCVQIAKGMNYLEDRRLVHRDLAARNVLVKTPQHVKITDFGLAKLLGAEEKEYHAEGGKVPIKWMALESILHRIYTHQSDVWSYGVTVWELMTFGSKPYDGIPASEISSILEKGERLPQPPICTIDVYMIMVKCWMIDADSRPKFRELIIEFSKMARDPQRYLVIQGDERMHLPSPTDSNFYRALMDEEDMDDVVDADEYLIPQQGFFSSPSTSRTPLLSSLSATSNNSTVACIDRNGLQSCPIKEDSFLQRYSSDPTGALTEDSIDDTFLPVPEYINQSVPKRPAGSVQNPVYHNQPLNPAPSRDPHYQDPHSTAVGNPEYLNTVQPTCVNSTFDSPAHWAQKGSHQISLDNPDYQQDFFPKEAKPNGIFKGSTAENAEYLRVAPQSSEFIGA

`C=CCOC(=O)[C@@H]1[C@H]2C(=O)O[C@H](c3ccccc3)[C@H](c3ccccc3)N2[C@H](c2ccc(OCCOC(=O)[C@H]3C[C@H]4C(=O)N5CCC[C@H]5C(=O)N4[C@H]3c3cccc(OCCO)c3)cc2)[C@@]12C(=O)Nc1ccc(I)cc12`: the composite z-score in [1] is 1.56; in [2] it was -0.0777; in test [3] it was 0.0879; in [5], 1.05; in [6] it was 1.24; in test [7] it was 1.08. The composite z-score is 1.42 in test [8]; 1.06 in [9]; -0.0842 in test [10]; 0.195 in test [11]; 1.19 in test [13]; -0.0165 in [14]. For the same molecule, the composite z-score in test [15] was 0.0231; in test [16] it was -0.0566; in test [17] it was 0.138; in [18], 0.373; in test [19], 1.09; in test [20], 0.659. Besides, the z-score in test [4] is 0.388 (inactive); in test [12], -0.898.
`[N-]=[N+]=Nc1ccccc1C[C@@]1(C(=O)NCc2ccccc2)N=C(c2ccc(OCCCO)cc2)O[C@@H]1c1ccccc1N=[N+]=[N-]`: the composite z-score came out at 1.07 in test [1]; 0.61 in test [2]; 1.01 in test [3]; 1.1 in test [5]; 0.913 in test [6]; 0.0359 in [7]. Besides, the composite z-score in test [8] is 0.309; in test [9], -0.0102; in [10], 1.04; in [11], -0.334; in test [13], -0.0656; in test [14], 1.69. The composite z-score was 0.683 in test [15]; 0.33 in test [16]; 0.171 in test [17]; 1.18 in test [18]; 1.19 in [19]; 1.97 in [20]. Also, the z-score in test [4] is -0.457 (inactive); in [12] it was -3.01.
Regarding `OCCCC1=CC(c2ccc(CN3CCCC3)cc2)N(Cc2cccc(OC(F)(F)F)c2)CC1` (stereo not given), the composite z-score in test [1] was 0.203; in test [2], -0.0082; in test [3], 0.983; in [5], -0.327; in [6] it was -0.517; in test [7] it was 0.297. The composite z-score in test [8] was 0.0596; in test [9], 0.0657; in [10], 1.65; in test [11] it was -0.526; in test [13] it was -0.103; in test [14], -0.197. Also, the composite z-score in [15] is 0.769; in [16], -0.096; in test [17], -0.0769; in test [18], -0.0898; in test [19], 0.779; in test [20], -0.371. Besides, the z-score was -1.35 (inactive) in [4] and -4.72 in test [12].
As to `N#Cc1ccc(C(O)C2C=CC3C(=O)NC(=O)C3N2Nc2ccc(Cl)cc2Cl)cc1` (stereo not given), the composite z-score in [1] is 1.42; in [2], 0.558; in test [3], 1.13; in test [5], 0.599; in test [6], -0.344; in test [7], 0.0129. Besides, the composite z-score is -0.124 in test [8]; -0.577 in test [9]; 1.03 in test [10]; 0.544 in test [11]; -0.535 in [13]; 1.69 in test [14]. The composite z-score stood at 0.635 in [15]; 0.0438 in test [16]; 0.296 in [17]; 0.732 in [18]; 2.08 in [19]; 0.531 in test [20]. The z-score is 1.9 (inactive) in test [4] and -0.436 in test [12].
Take `COc1ccc(C(O)C2C=CC3C(=O)NC(=O)C3N2Nc2ccc(Cl)cc2Cl)c2ccccc12` (stereo not given): the composite z-score was 0.828 in [1]; 0.913 in test [2]; 1.15 in test [3]; 0.0892 in test [5]; 0.15 in [6]; -0.582 in test [7]. Moreover, the composite z-score in test [8] was 0.483; in [9] it was -0.284; in test [10], 1.14; in test [11], 0.795; in [13], -0.65; in test [14], 2.02. Also, the composite z-score was 1.08 in [15]; -0.181 in test [16]; -0.116 in [17]; -1.02 in [18]; 0.693 in test [19]; 1.17 in test [20]. The z-score was -0.744 (inactive) in test [4] and -0.0178 in test [12].

The values are drawn from PubChem BioAssay.
